Hits are enriched below; roughly 6.8% of the tested compounds scored in any of these assays.
C diff HTS: C. difficile growth inhibitors, primary screen, HTS | Clostridium difficile clinical isolate growth, OD600, 24 h; stronger effect = lower value | growth activity, negative = inhibition, % at 16 µg/mL (by protocol) | actives 0.25% (n = 86,000) | AID 1259249, 2017;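 active means mean growth activity at or below -80% and every replicate also at or below -80%; inconclusive means mean at or below -80% but some replicate above -80%; inactive means mean growth activity above -80%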
Tcruzi prolif: T. cruzi intracellular proliferation inhibitors, primary screen, cell-based, beta-gal Tulahuen parasites, NIH3T3 host, luminescence | T. cruzi beta-gal in NIH3T3, GalScreen luminescence, 90 h | inhibition, % at 8.34 µM | actives 5.9% (n = 77,000);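 active means mean inhibition above about 93%, with at least 55% of replicates each passing it, limit read from the data, passing the limit was not always enough; inconclusive means only one of those two conditions holds; inactive means neither condition holds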
Pf Dd2 inh: P. falciparum Dd2 growth inhibitors, primary screen, SYBR Green fluorescence, single dose replicates. 72 h; stronger effect = lower value. actives 2.3% (n = 94,000). activity change, % at 10 µM; in the data active means activity change below about -80%; inconclusive means no clear call, values can overlap the other calls
Numbers stand for hits; - = inactive; ? = inconclusive; . = no result given; ! = a repeat was not active.

SMILES	C diff HTS	Tcruzi prolif	Pf Dd2 inh
C[C@@H]1CN([C@H](C)CO)C(=O)c2cccc(NC(=O)c3ccc(-c4nccs4)cc3)c2O[C@H]1CN(C)Cc1ccc(C(=O)O)cc1	-	-	-
COc1ccc(S(=O)(=O)N(C)C[C@@H]2OCCCC[C@@H](C)Oc3ccc(NC(=O)Nc4ccc5c(c4)OCO5)cc3C(=O)N([C@H](C)CO)C[C@@H]2C)cc1	-	-	-84
COc1ccc(NC(=O)Nc2ccc3c(c2)C(=O)N([C@@H](C)CO)C[C@H](C)[C@@H](CN(C)CC2CCCCC2)OCCCC[C@H](C)O3)cc1	-	-	-86.5
COc1ccc(CN(C)C[C@H]2Oc3ccc(NC(=O)Cc4ccccc4)cc3C(=O)N([C@@H](C)CO)C[C@H]2C)cc1	-	-	-
C[C@@H]1CN([C@H](C)CO)C(=O)c2cc(NC(=O)Nc3ccc(F)cc3)ccc2O[C@@H](C)CCCCO[C@@H]1CN(C)S(=O)(=O)c1ccc(F)cc1	-	-	-
CNC[C@@H]1Oc2c(NC(=O)Nc3c(C)noc3C)cccc2C(=O)N([C@@H](C)CO)C[C@H]1C	-	-	-
C[C@@H]1CN([C@H](C)CO)C(=O)c2cccc(NC(=O)CCCCCC(=O)Nc3ccccc3N)c2O[C@@H]1CN(C)S(=O)(=O)c1cccs1	-	.	-84
COc1ccc2c3c([nH]c2c1)[C@@H](CO)N(C(=O)CN(C)C)CC31CCN(CC2CCCCC2)CC1	-	.	-87
C[C@H](CO)N1C[C@H](C)[C@H](CN(C)CC2CCCCC2)OCCCC[C@H](C)Oc2ccc(NC(=O)CCCCCC(=O)Nc3ccccc3N)cc2C1=O	-	-	-82
C[C@@H]1CN([C@H](C)CO)C(=O)c2cccc(NC(=O)c3ccc(-c4nccs4)cc3)c2O[C@@H]1CN(C)Cc1ccc(C(=O)Nc2ccccc2N)cc1	-	-	-90.9
CO[C@@H]1CN(C)C(=O)c2cc(NC(=O)Nc3ccccc3F)ccc2OC[C@@H](C)NC[C@@H]1C	.	-	-
CCCN1C[C@@H](C)[C@H](OC)CN(C)C(=O)c2ccc(NC(=O)c3ccccc3F)cc2OC[C@@H]1C	.	-	-
CCNC(=O)C[C@@H]1CC[C@H]2[C@@H](COc3ccc(NC(=O)C4CCOCC4)cc3C(=O)N2C)O1	-	-	-
CO[C@@H]1CN(C)C(=O)c2ccc(NS(C)(=O)=O)cc2OC[C@@H](C)N(C(=O)c2ccc3c(c2)OCO3)C[C@@H]1C	-	-	-
CN(C)C(=O)c1ccc(-c2ccc(C3[C@@H]4CN(Cc5ccc6c(c5)OCO6)C[C@H]3N4)cc2)cc1 (stereo partly specified)	-	.	-82!
C[C@@H]1CN([C@@H](C)CO)C(=O)c2cccc(NC(=O)C3CC3)c2O[C@H]1CN(C)S(=O)(=O)c1ccc(Cl)cc1	-	-	-
Cc1noc(C)c1S(=O)(=O)N(C)C[C@H]1OCCCC[C@H](C)Oc2ccc(NC(=O)Nc3ccc(F)cc3)cc2C(=O)N([C@@H](C)CO)C[C@@H]1C	-	-	-
N#C[C@H]1[C@@H](c2ccc(C#CC3CCCC3)cc2)[C@@H](CO)N1S(=O)(=O)Cc1ccccc1	-	-	-89
O=C(Nc1cc(F)ccc1F)N1CC(=O)N2[C@H](C1)[C@@H](c1ccc(C#CC3CCCCC3)cc1)[C@@H]2CO	-	.	-
Cc1ccc(S(=O)(=O)Nc2ccc3c(c2)C(=O)N([C@@H](C)CO)C[C@H](C)[C@@H](CN(C)C(=O)Nc2ccc4c(c2)OCO4)OCCCC[C@@H](C)O3)cc1	-	.	-85
Cc1noc(C)c1S(=O)(=O)Nc1ccc2c(c1)C(=O)N([C@@H](C)CO)C[C@@H](C)[C@@H](CN(C)C(=O)Nc1cccc3ccccc13)O2	-	-	-
CC(=O)N(C)C[C@H]1Oc2cc(C#Cc3cccnc3)ccc2S(=O)(=O)N([C@H](C)CO)C[C@H]1C	-	-	-
CC(C)NC(=O)N1Cc2cc(C(=O)NC3Cc4ccccc4C3)nc(-c3cccc(-c4cccnc4)c3)c2[C@@H]1CCO	-	-	.
COc1cccc(-c2ccc([C@@H]3[C@@H](CO)N(C(=O)Cc4ccccc4)[C@H]3C#N)cc2)c1	-	-	-
COc1cccc(-c2ccc([C@@H]3[C@@H](C#N)N(C(=O)Cc4ccncc4)[C@@H]3CO)cc2)c1	-	-	-
SMILES	C diff HTS	Tcruzi prolif	Pf Dd2 inh
C[C@@H]1CCCCO[C@@H](CN(C)CC2CCCCC2)[C@H](C)CN([C@@H](C)CO)C(=O)c2cc(NC(=O)c3ccccc3)ccc2O1	-	-	-
C[C@@H]1CCCCO[C@@H](CN(C)C(=O)Nc2ccc(C(F)(F)F)cc2)[C@@H](C)CN([C@H](C)CO)C(=O)c2cc(NC(=O)CCC(F)(F)F)ccc2O1	-	-	-
Cc1noc(C)c1S(=O)(=O)Nc1ccc2c(c1)CC(=O)N([C@H](C)CO)C[C@@H](C)[C@@H](CN(C)Cc1ccc(Cl)c(Cl)c1)O2	-	-	-
C[C@H](CO)N1C[C@H](C)[C@H](CN(C)C(=O)Nc2ccc(F)cc2)Oc2c(NC(=O)c3ccncc3)cccc2C1=O	-	-	-
COCC(=O)N1CC[C@H]2[C@@H]1c1cc(-c3ccc(F)cc3)ccc1N(C)[C@H]2CO	-	-	-
N#C[C@H]1[C@H](c2ccc(C#CC3CCCCC3)cc2)[C@@H](CO)N1S(=O)(=O)c1ccccc1	-	-	-
C[C@@H]1CCCCO[C@@H](CN(C)S(=O)(=O)c2ccc(F)cc2)[C@H](C)CN([C@H](C)CO)C(=O)c2cc(NC(=O)Nc3cccc4ccccc34)ccc2O1	-	-	-82.0
C[C@H]1CN([C@@H](C)CO)C(=O)c2cc(C#CC3CCCCC3)cnc2O[C@H]1CN(C)C(=O)NC1CCCC1	-	-	-
C[C@@H]1CN([C@@H](C)CO)C(=O)c2c(c3ccccc3n2C)-c2ccccc2CO[C@H]1CN(C)Cc1ccc(C(F)(F)F)cc1	-	.	-
O=C(N[C@H]1CC[C@H](CCNC(=O)C2CCC2)O[C@@H]1CO)c1ccncc1	-	.	-
C[C@@H]1CCCCO[C@H](CN(C)Cc2ccc(C(=O)Nc3ccccc3N)cc2)[C@@H](C)CN([C@H](C)CO)C(=O)c2cc(NS(=O)(=O)c3cccs3)ccc2O1	-	-	-87.2
C[C@@H]1CN([C@@H](C)CO)S(=O)(=O)c2ccc(C3=CCCCC3)cc2O[C@H]1CN(C)Cc1cccnc1	-	.	-
N#C[C@H]1[C@@H](c2ccc(C#Cc3ccccc3F)cc2)[C@@H](CO)N1C(=O)C1CCOCC1	-	-	-

Screens deposited in PubChem by Broad Institute.
